# Measurements taken from PMC12136788.
# Residue numbers refer to the chain shown, from its start. Over roughly 24,000 sequences, “enrichment r” has its median near 0.99; the highest 2% begin near 3.7. Only a selection was taken, and the highest values are over-represented in it overall.
# T1: UNK ZnF1-3 (human, UniProt Q9C0B0 31-174)
# T1 sequence: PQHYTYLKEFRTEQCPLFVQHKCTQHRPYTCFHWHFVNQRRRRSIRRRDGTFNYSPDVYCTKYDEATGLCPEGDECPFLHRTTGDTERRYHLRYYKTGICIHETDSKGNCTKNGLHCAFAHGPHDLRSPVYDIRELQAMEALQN
# B1: chr4:42581876:42581877:-_ENSG00000124406_ENST00000264449|hu_hu|FALSE|FALSE (ssRNA)
# RNA: GGGAGUUCUACAGUCCGACGAUCGCCACCAUAGUUUAGAUUGAGAUACCAGUCUUUUCCAGAAUGCCUUCGAUUCCAAAUGGCUGAGCCCACAGAACAGACAAGAGACAUGGCAAUUAAGAUACAAAAUAAAAUCAAAAUUUGCAACAGAGGAUUGAGCAUCA
# B2: chr21:34924512:34924513:+_ENSG00000159140_ENST00000381679|hu_mus|motif|central (ssRNA)
# RNA: GGGAGUUCUACAGUCCGACGAUCAGAUGACAUCAUGGAACGUUCUGCAGCAUAGGACAUCAUCAUAGAACGUCUAGAUGCGGACAUCAAGGGUCUAGGUGCUAACCUGUAUGGCCUAGGUGCUAUCCUAUAGGACCUGGGUGCCAACAGAGGAUUGAGCAUCA
# B3: 122452171_122453414_3711_CDS_ENSMUSG00000034602_ENSMUST00000073792|mouse|control|control (ssRNA)
# RNA: GGGAGUUCUACAGUCCGACGAUCUCGGUCCAGUAGAUGAAAGAGUACCUUCCAAAUAACGGUGUGCCAGGUGGAGUGCUGCAGCAGGGUCCCGUGCGCUCCGAUCGUGGAGAACAGGGUCUGCCCUGCGCUCUUCCUCACGGCCAACAGAGGAUUGAGCAUCA
# B4: chr17:56552419:56552420:-_ENSMUSG00000013236_ENSMUST00000086828|mus_mus|mus_mus_mus_hu_False|1_48 (ssRNA)
# RNA: GGGAGUUCUACAGUCCGACGAUCAAAAAAUACACUAUUUAAAAAAAAUGAAAUGUCACGGGAUACAGUUACACUGAGAGUUUUAAAAAAAAAUAAGAUUCUGGUCCCAGCCCAGUGUCCCCAGGCUGCAGAGCGGGGCAGAGGCAACAGAGGAUUGAGCAUCA
# B5: chr17:56552419:56552420:-_ENSMUSG00000013236_ENSMUST00000086828|mus_mus|mus_mus_mus_hu_False|48_48 (ssRNA)
# RNA: B4 RNA with C138A, A139G, G143C
# B6: chr17:56552419:56552420:-_ENSMUSG00000013236_ENSMUST00000086828|mus_mus|mus_mus_mus_hu_False|48_58 (ssRNA)
# RNA: B4 RNA with G77C, G79C, U81A, C138A, A139G, G143C
# B7: chr17:56552419:56552420:-_ENSMUSG00000013236_ENSMUST00000086828|mus_mus|mus_mus_mus_hu_False|48_98 (ssRNA)
# RNA: B4 RNA with U38A, U39A, C138A, A139G, G143C
# B8: 35626089_35772405_348_CDS_ENSG00000108100_ENST00000265375|human|control|control (ssRNA)
# RNA: GGGAGUUCUACAGUCCGACGAUCGUCCGUCUGAGAUUUACUGAGGAAUAUUGUGCUGGCCCGAGGAUGAUCUGAAGGAUUGAAUUCCAUGUUCAAAUCGUCUAUGUUCUCCCGGUCGCUGAUGUGCUGCAGGUUGCAGCCCGUCAACAGAGGAUUGAGCAUCA
# B9: chr2:216981417:216981418:+_ENSG00000079246_ENST00000392132|hu_hu|hu_hu_hu_mus_True|18_98 (ssRNA)
# RNA: GGGAGUUCUACAGUCCGACGAUCCUGAUACUGGUCCCCACCAGAAAGGGCAUUAUCAGUGCCAUCUGUGCCAUAGAGGACUAACGCAAUCUCAUCUUUGCUCUCCGAAAAUACCUGUCGCUGUACAAACAUAGUCAUCACUUUCAACAGAGGAUUGAGCAUCA
# B10: chr11:48616917:48616918:+_ENSMUSG00000020372_ENSMUST00000020640|mus_mus|FALSE|FALSE (ssRNA)
# RNA: GGGAGUUCUACAGUCCGACGAUCGACGAUGAUAGGGUUGCUGCUGUUCGGGGAGAAGCGGACACAAGACACCCAUUCUGAAUGACUCUCAUCCUGGACCGUGUACUUGCAGACACCCAGAGUAUUCCAUAACUUUAUGGUCUUCAACAGAGGAUUGAGCAUCA
# B11: chr14:66974463:66974464:+_ENSMUSG00000022044_ENSMUST00000074523|mus_hu|mus_mus_mus_hu_False|88_88 (ssRNA)
# RNA: GGGAGUUCUACAGUCCGACGAUCUUGUAGGACGACUUAUUCAGGGGAUCAGACAAGAAGCAGGAGCAGAACAAGGACACCAGCGGGAGCUCCUUCAUCUUCUCUUUGUAGGCAGCAAGGGUCAUGUUUCUGGGAUCUGGUGGCCAACAGAGGAUUGAGCAUCA
# B12: chr14:67424093:67424094:-_ENSMUSG00000022048_ENSMUST00000022629|mus_hu|FALSE|FALSE (ssRNA)
# RNA: GGGAGUUCUACAGUCCGACGAUCGAGAGACGGGGUGUGGGGCCCCAAGGGGGACCCCAUGAACUGGCUGCUCCACAGUAACUAUCACAGGCUCUUAAAAAAAAAAACAAAAAAAAAAAAAGGAAGGAAGAAAGAAGUCUCAGACAACAGAGGAUUGAGCAUCA
# B13: chr22:32879901:32879902:+_ENSG00000100225_ENST00000397426|hu_mus|hu_hu_hu_mus_False|78_78 (ssRNA)
# RNA: GGGAGUUCUACAGUCCGACGAUCCUCUUCCAUACUCAUGGCAUCCUGAAUUGACUCAGCUUCAAAAUUUUGACUAGGCCCUUCCAUACUGUCAUCAGUCCAGGCAUCAAAUGGGGUGGCCUGUCCUUGGGAUGAAUCAGUCCCCAACAGAGGAUUGAGCAUCA
# B14: chr7:143080189:143080190:+_ENSG00000159840_ENST00000392910|hu_hu|FALSE|FALSE (ssRNA)
# RNA: GGGAGUUCUACAGUCCGACGAUCUGGGGCUCCAGGACUGAACUUGGAAGCCACAGGAGUAAACUUAGGAGUCACUGGAGAAAACUUAGGGGCUGGAGCCGGAGAUGAGGCUGGGGGCCCUCGGGGCUGGGUGUUAGCCAAAGACAACAGAGGAUUGAGCAUCA
# B15: chr14:67424093:67424094:-_ENSMUSG00000022048_ENSMUST00000022629|mus_hu|motif|central (ssRNA)
# RNA: B12 RNA with U82G, A83G
# B16: 157127611_157127731_2631_3pUTR_ENSMUSG00000026469_ENSMUST00000027741|mouse|control|control (ssRNA)
# RNA: GGGAGUUCUACAGUCCGACGAUCAUUAAAAGUAGCUUUGUGGAGGAGGUGCUGCUCCAAGCUGCACUUUCCCUGCAAGUGCUGCCAGUGUCUCUGCACUGGCUAUGAAGGAAGGGAAAAACUCUCCAUAGAAACUGACAGAAACAACAGAGGAUUGAGCAUCA
# B17: 23240013_23240133_1240_CDS_ENSG00000136243_ENST00000258742|human|control|control (ssRNA)
# RNA: GGGAGUUCUACAGUCCGACGAUCACUACCAAAACCAGCCACAGAACUGCCACCUCCAAAGGCUGGGGCCACUGGAGCUCUGACAGGACCUGUUGCCAAGGAAGCUGGAAGUCCUGAAAAUCCAGGUGAUCCAAAACUGGAAGCCAACAGAGGAUUGAGCAUCA
# B18: chr6:43255143:43255144:+_ENSG00000146216_ENST00000259750|hu_mus|FALSE|FALSE (ssRNA)
# RNA: GGGAGUUCUACAGUCCGACGAUCUCCUAGGCCUCCCCUUCUUUCAAUCUCCAAACCUGGGUGUUGUUGGUCCUACGGCAGAAGGGAGACUGAGGGGGGCACCUACACUCACAGUUAGGUUGGUGGCAAGGGGCAGGCCCAGGGCAACAGAGGAUUGAGCAUCA
# B19: chr8:73282188:73282189:+_ENSMUSG00000031840_ENSMUST00000034301|mus_hu|FALSE|FALSE (ssRNA)
# RNA: GGGAGUUCUACAGUCCGACGAUCUAGGGUGUCAUCUGGCCCCUCUUCACAACUGACAACUGUGGAUGGGGGUGAAUUUUAAAAAAAGGCGGGGGGGGGGGGUUCAGGAGGGUGAGCGGUGAGUUCACGGGGCCACGAGACACCCAACAGAGGAUUGAGCAUCA
# B20: chrX:71549400:71549401:+_ENSMUSG00000019087_ENSMUST00000019231|mus_hu|mus_mus_mus_hu_False|28_68 (ssRNA)
# RNA: GGGAGUUCUACAGUCCGACGAUCGCAGUAGGAAGAGGGAAGCUCUUCAGUCCAGUGCGCUGCAGGGAGAAACAUGAACAACACGGACACCGUCCCACCCUCAACCCUCUCAGGUGUACAGGGUCACACAAUCUGGGUCAAAGACAACAGAGGAUUGAGCAUCA
# B21: chr15:81680702:81680703:-_ENSMUSG00000048546_ENSMUST00000050467|mus_mus|motif|central (ssRNA)
# RNA: GGGAGUUCUACAGUCCGACGAUCGAGAGAGAGUUGAGGCUAGGGCCAGACUUAUUUGGGUGGCAGGCCCUGAGAAGACAGCGGGGUUGGGGGUUGUGGACACGGGGGUGGAGGGUGGGGGGGUGUCAGCCUCUCCCUGUUUCACAACAGAGGAUUGAGCAUCA
# B22: 34053828_34053948_230_3pUTR_ENSMUSG00000051390_ENSMUST00000053429|mouse|control|control (ssRNA)
# RNA: GGGAGUUCUACAGUCCGACGAUCUGGUCACCUCAGGGAAGGACACGUGUACCACUGCAGCUGCCGGCAGAGGCAGUGGCGGUGGAGCCAGUGACAGAGGCAGUGGGAGUGUGGCCCCACUGGGUGACAGAGCAGACGGCUCCACAACAGAGGAUUGAGCAUCA
# Target: T1, UNK ZnF1-3
# Assay: nsRBNS (natural sequence RNA bind-n-seq); RBNS binding buffer (assumed for nsRBNS): 25 mM Tris pH 7.5, 150 mM KCl, 3 mM MgCl2, 0.01% Triton X-100, 500 ug/ml BSA, 20 U/ml SUPERase-In, 4 C; UNK is unkempt and MSI1 is Musashi-1; names of the RNAs are library labels; protein concentration not given here; high values mean tight binding
row,Binder,binding signal [enrichment R]
1,B1,3.52
2,B2,0.683
3,B3,0.594
4,B4,3.79
5,B5,7.18
6,B6,8.56
7,B7,11.1
8,B8,0.777
9,B9,1.16
10,B10,0.907
11,B11,2
12,B12,20.5
13,B13,1.23
14,B14,1.45
15,B15,7.78
16,B16,0.603
17,B17,1.23
18,B18,0.766
19,B19,4.04
20,B20,1.64
21,B21,4.46
22,B22,0.895
